According to PubChem BioAssay (NCATS):
Results filed as inconclusive are left out. Active and inactive are the calls of the source. Calls come from the whole dose curve; as a rule, active = well fitted curve in the direction sought with a large enough effect; inconclusive = small, poorly fitted or top-dose-only effect, or another doubt; inactive = no such curve, though single readings can be large; an effect the other way counts as inactive or inconclusive. Bridge positions count the residues as written; N and C are the ends. Square brackets hold non-standard residues; d marks the D form. Peptide text beside a SMILES is read from it. * marks the point of attachment. ξ: configuration not given here. ξDab(CH2SO3H) = NC(CCNCS(=O)(=O)O)C(=O)O; Heptanoyl(6-Me) = CC(C)CCCCC(=O)*; Orn = NCCC[CH](N)C(=O)O; Dab = NCC[CH](N)C(=O)O

Key:
[1] = biological target: Cytochrome P450 3A4 (Homo sapiens) (UniProt P08684); experiment: qHTS Assay for Inhibitors and Substrates of Cytochrome P450 3A4 (AID 884); conditions: recombinant CYP3A4, Luciferin-PPXE luminescence; series mostly up to 57.1 µM; note: nearly all actives have a fitted effect of over 50% in size; note: potency is the fitted concentration of half-maximal effect
Chain of Cytochrome P450 3A4 (Homo sapiens) (P08684 whole entry, looked up): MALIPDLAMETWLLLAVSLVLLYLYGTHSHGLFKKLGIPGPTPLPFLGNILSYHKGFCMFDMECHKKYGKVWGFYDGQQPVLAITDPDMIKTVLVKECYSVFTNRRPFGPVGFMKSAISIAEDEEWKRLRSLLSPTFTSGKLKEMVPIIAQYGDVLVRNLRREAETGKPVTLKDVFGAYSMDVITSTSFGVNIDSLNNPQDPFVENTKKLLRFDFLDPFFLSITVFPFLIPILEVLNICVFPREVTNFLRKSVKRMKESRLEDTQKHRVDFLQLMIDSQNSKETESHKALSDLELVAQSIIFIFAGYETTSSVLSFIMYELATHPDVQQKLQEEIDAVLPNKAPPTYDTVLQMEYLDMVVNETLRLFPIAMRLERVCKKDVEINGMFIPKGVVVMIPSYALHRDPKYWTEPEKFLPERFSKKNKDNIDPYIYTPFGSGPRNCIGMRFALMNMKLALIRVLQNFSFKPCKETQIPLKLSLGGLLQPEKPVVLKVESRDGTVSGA
Procedure, shortened: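 20 nM human CYP3A4 with 25 uM Luciferin-PPXE (at KM) in 200 mM KPO4, preincubated 10 min with compound; NADPH regeneration started a 60 min RT reaction. Luciferin detected by luminescence, normalized to 57 uM ketoconazole as full inhibition.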

[2] = Confirmation and Secondary Assay for Modulators of Hemoglobin Beta Chain Splicing at IVS2 654 locus (AID 910); conditions: HeLa EGFP-654 splicing reporter, GFP fluorescence, 48 h; series mostly up to 46.1 µM; note: % of control where 0% means no effect
Procedure, shortened: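 HeLa cells stably carrying EGFP interrupted by mutant beta-globin IVS2-654 intron (CMV-driven) were treated with compound for 2 days at 37C; corrected splicing was scored as total peak GFP intensity per well (488 nm excitation, 500-520 nm emission).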

[3] = Confirmation and Secondary Assay for Modulators of Hemoglobin Beta Chain Splicing at IVS2 705 locus (AID 930); conditions: HeLa EGFP-705 splicing reporter, GFP fluorescence, 48 h; series mostly up to 46.1 µM;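 note: HeLa cells stably expressing the EGFP-705 splicing reporter; GFP fluorescence per well restored by corrected splicing of the IVS2-705 intron in EGFP; % of control where 0% means no effect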
Procedure, shortened: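 HeLa cells stably carrying EGFP interrupted by mutant beta-globin intron 2 (IVS2-705) treated 2 days at 37C with compound; 500 nM antisense PNA as control. Correct splicing read as total peak GFP intensity per well by laser-scanning cytometry.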

[4] = biological target: Ubiquitin carboxyl-terminal hydrolase 1 (Homo sapiens) (UniProt O94782); experiment: Inhibitors of USP1/UAF1: Pilot qHTS (AID 504865); conditions: purified USP1/UAF1, Ub-rhodamine cleavage fluorescence; series mostly up to 114 µM; note: nearly all actives have a fitted effect of over 35% in size; note: potency is the fitted concentration of half-maximal effect
Chain of Ubiquitin carboxyl-terminal hydrolase 1 (Homo sapiens) (O94782 whole entry, looked up): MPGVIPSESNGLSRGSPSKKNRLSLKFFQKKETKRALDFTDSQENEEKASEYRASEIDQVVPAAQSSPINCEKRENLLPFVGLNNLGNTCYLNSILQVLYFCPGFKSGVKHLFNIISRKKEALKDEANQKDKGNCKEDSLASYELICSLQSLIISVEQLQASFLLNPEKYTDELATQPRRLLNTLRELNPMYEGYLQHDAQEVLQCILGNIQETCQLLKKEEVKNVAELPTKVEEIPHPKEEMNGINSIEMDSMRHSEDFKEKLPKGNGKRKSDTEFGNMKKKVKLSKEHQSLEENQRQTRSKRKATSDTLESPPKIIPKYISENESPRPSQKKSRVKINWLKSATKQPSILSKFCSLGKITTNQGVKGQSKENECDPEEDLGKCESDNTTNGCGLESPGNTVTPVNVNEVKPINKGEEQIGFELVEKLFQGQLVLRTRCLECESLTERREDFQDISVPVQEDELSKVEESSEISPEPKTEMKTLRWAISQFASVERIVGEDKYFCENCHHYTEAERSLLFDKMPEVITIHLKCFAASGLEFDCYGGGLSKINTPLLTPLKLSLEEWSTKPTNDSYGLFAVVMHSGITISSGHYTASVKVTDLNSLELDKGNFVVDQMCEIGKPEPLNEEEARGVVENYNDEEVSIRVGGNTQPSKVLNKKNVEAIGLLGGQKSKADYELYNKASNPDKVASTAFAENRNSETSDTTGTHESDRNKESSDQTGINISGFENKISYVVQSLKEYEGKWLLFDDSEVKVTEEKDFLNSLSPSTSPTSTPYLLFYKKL
Procedure, shortened: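 Kinetic fluorescence assay: 1nM USP1/UAF1, 15 min compound preincubation, then 150nM Ub-Rho; 480/540 nm.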

[5] = qHTS profiling for inhibitors of Plasmodium falciparum proliferation (AID 504749); note: potency is the fitted concentration of half-maximal effect;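 for activity, negative = inhibition: 0% = DMSO vehicle and full inhibition = artemisinin control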; for all read-outs here: nearly all actives have a fitted effect of over 60% in size; conditions: P. falciparum in erythrocytes, SYBR Green DNA, 72 h; for activity, negative = inhibition: at 28.7 µM (top of the series)
Procedure, shortened: (§1)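 P. falciparum-infected erythrocytes (0.3% parasitemia, 2.5% hematocrit final) were exposed to compounds for 72 h at 37 C in 5% CO2, then lysed with SYBR Green buffer overnight at room temperature; parasite DNA fluorescence was normalized to artemisinin and DMSO controls.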

AA1029 = experiment: as above; conditions: P. falciparum in erythrocytes, SYBR Green DNA, 72 h; series mostly up to 28.7 µM
Procedure, shortened: as §1

ATS189 = experiment: as above; conditions: P. falciparum in erythrocytes, SYBR Green DNA, 72 h; series mostly up to 28.7 µM
Procedure, shortened: as §1

CP185 = experiment: as above; conditions: P. falciparum in erythrocytes, SYBR Green DNA, 72 h; series mostly up to 28.7 µM
Procedure, shortened: as §1

CP201 = experiment: as above; conditions: P. falciparum in erythrocytes, SYBR Green DNA, 72 h; series mostly up to 28.7 µM
Procedure, shortened: as §1

CP238 = experiment: as above; conditions: P. falciparum in erythrocytes, SYBR Green DNA, 72 h; series mostly up to 28.7 µM
Procedure, shortened: as §1

CP252 = experiment: as above; conditions: P. falciparum in erythrocytes, SYBR Green DNA, 72 h; series mostly up to 28.7 µM
Procedure, shortened: as §1

CP265 = experiment: as above; conditions: P. falciparum in erythrocytes, SYBR Green DNA, 72 h; series mostly up to 28.7 µM
Procedure, shortened: as §1

CP286 = experiment: as above; conditions: P. falciparum in erythrocytes, SYBR Green DNA, 72 h; series mostly up to 28.7 µM
Procedure, shortened: as §1

CP305 = experiment: as above; conditions: P. falciparum in erythrocytes, SYBR Green DNA, 72 h; series mostly up to 28.7 µM
Procedure, shortened: as §1

CP325 = experiment: as above; conditions: P. falciparum in erythrocytes, SYBR Green DNA, 72 h; series mostly up to 28.7 µM
Procedure, shortened: as §1

FAB9 = experiment: as above; conditions: P. falciparum in erythrocytes, SYBR Green DNA, 72 h; series mostly up to 28.7 µM
Procedure, shortened: as §1

PC15 = experiment: as above; conditions: P. falciparum in erythrocytes, SYBR Green DNA, 72 h; series mostly up to 28.7 µM
Procedure, shortened: as §1

PC49 = experiment: as above; conditions: P. falciparum in erythrocytes, SYBR Green DNA, 72 h; series mostly up to 28.7 µM
Procedure, shortened: as §1

[6] = biological target: DNA dC->dU-editing enzyme APOBEC-3G (Homo sapiens) (UniProt Q9HC16); experiment: qHTS for inhibitors of Vif-A3G interactions: Validation (AID 588379); conditions: Vif-A3G protein interaction assay; series mostly up to 46.1 µM; note: 0% is about no effect
Chain of DNA dC->dU-editing enzyme APOBEC-3G (Homo sapiens) (Q9HC16 whole entry, looked up): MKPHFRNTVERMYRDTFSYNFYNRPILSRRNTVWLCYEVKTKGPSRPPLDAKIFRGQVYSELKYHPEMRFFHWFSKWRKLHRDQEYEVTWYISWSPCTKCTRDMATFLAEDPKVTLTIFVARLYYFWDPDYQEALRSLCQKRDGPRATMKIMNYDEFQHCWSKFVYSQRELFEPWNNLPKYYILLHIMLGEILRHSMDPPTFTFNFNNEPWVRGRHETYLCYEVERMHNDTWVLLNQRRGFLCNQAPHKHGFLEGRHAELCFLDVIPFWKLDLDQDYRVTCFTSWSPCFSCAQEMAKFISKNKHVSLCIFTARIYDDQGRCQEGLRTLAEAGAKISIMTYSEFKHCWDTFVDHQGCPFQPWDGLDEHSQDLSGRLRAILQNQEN
Procedure, shortened: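 HeLa cells stably expressing Vif and A3G-eYFP, 700 cells/well, incubated overnight at 37 deg C, then exposed to compound overnight at 37 deg C. Inhibition of Vif-mediated degradation read as increased yellow fluorescence (Ex 488/Em 500-530) by laser-scanning cytometry.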

[7] = biological target: Cytochrome P450 3A4 (Homo sapiens) (UniProt P08684); experiment: qHTS Assay for Activators of Cytochrome P450 3A4 (AID 885); conditions: recombinant CYP3A4, Luciferin-PPXE luminescence, 60 min; series mostly up to 57.1 µM; note: nearly all actives have a fitted effect of over 65% in size
Procedure, shortened: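 Human CYP3A4 (20 nM) with Luciferin-PPXE at 25 uM (its KM) in 200 mM KPO4; 10 min compound preincubation, then NADPH regeneration and 60 min reaction at RT. Luciferin read by luminescence; normalized to 57 uM ketoconazole full inhibition.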

CC(C)CC1NC(=O)C(CCCN)NC(=O)C(C(C)C)NC(=O)C2CCCN2C(=O)C(Cc2ccccc2)NC(=O)C(CC(C)C)NC(=O)C(CCCN)NC(=O)C(C(C)C)NC(=O)C2CCCN2C(=O)C(Cc2ccccc2)NC1=O (stereo not given) (cyclo(FPV[Orn]LFPV[Orn]L); configuration not given here)
inactive: Potency [1] | outcome [2] | outcome [3] | Potency [4]
active: Potency ([5]; parasite line A) 1.3 nM | Potency ([5]; parasite line B) 1.3 nM | Potency (AA1029) 0.9 nM | Potency (ATS189) 2.2 nM | Potency (CP185) 2.8 nM | Potency (CP201) 3.4 nM | Potency (CP238) 1.6 nM | Potency (CP252) 1.3 nM | Potency (CP265) 1.1 nM | Potency (CP286) 0.8 nM | Potency (CP305) 1.9 nM | Potency (CP325) 1.1 nM | Potency (FAB9) 0.01 µM | Potency (PC15) 0.0056 µM | Potency (PC49) 0.0071 µM

CC[C@H](/C=C/[C@@H](C)[C@H]1CC[C@H]2C3CC=C4C[C@@H](O)CC[C@]4(C)C3CC[C@]12C)C(C)C (stereo not given in full)
inactive: Potency [4] | Potency [6]

C=CC1=C(C(=O)O)N2C(=O)[C@@H](NC(=O)C(N=O)c3csc(N)n3)[C@H]2SC1 (stereo not given in full)
inactive: Potency [4] | activity, negative = inhibition ([5]; parasite line A) 6.56% | activity, negative = inhibition ([5]; parasite line B) 16.7% | Potency (AA1029) | Potency (ATS189) | Potency (CP185) | Potency (CP201) | Potency (CP238) | Potency (CP252) | Potency (CP265) | Potency (CP286) | Potency (CP305) | Potency (CP325) | Potency (FAB9) | Potency (PC15) | Potency (PC49)

O=C(OCC1OC(OC(=O)c2cc(O)c(O)c(OC(=O)c3cc(O)c(O)c(O)c3)c2)[C@@H](OC(=O)c2cc(O)c(O)c(OC(=O)c3cc(O)c(O)c(O)c3)c2)C(OC(=O)c2cc(O)c(O)c(OC(=O)c3cc(O)c(O)c(O)c3)c2)C1OC(=O)c1cc(O)c(O)c(OC(=O)c2cc(O)c(O)c(O)c2)c1)c1cc(O)c(O)c(OC(=O)c2cc(O)c(O)c(O)c2)c1 (stereo not given in full)
inactive: Potency [7] | outcome [2]
active: Potency [1] 3.98 µM | Potency [4] 3.98 µM | Potency ([5]; parasite line A) 2510 nM | Potency ([5]; parasite line B) 3550 nM | Potency (AA1029) 2510 nM | Potency (ATS189) 2510 nM | Potency (CP185) 2820 nM | Potency (CP201) 4780 nM | Potency (CP238) 2510 nM | Potency (CP252) 2510 nM | Potency (CP265) 2510 nM | Potency (CP286) 2240 nM | Potency (CP305) 3380 nM | Potency (CP325) 3010 nM | Potency (FAB9) 11.2 µM | Potency (PC15) 7.94 µM | Potency (PC49) 11.2 µM

CCC(C)C1NC(=O)C(CCNCS(=O)(=O)O)NC(=O)C(NC(=O)C(CCNCS(=O)(=O)O)NC(=O)C(NC(=O)C(CCNCS(=O)(=O)O)NC(=O)CCCCC(C)C)C(C)O)CCNC(=O)C(C(C)O)NC(=O)C(CCNCS(=O)(=O)O)NC(=O)C(CCNCS(=O)(=O)O)NC(=O)C(C(C)CC)NC1=O (stereo not given) ({Heptanoyl(6-Me)}-[ξDab(CH2SO3H)]T[ξDab(CH2SO3H)][Dab][ξDab(CH2SO3H)]II[ξDab(CH2SO3H)][ξDab(CH2SO3H)]T; lactam 4-C; configuration not given here)
inactive: Potency [1] | outcome [2] | outcome [3] | activity, negative = inhibition ([5]; parasite line A) -19.4% | activity, negative = inhibition ([5]; parasite line B) 8.48% | Potency (AA1029) | Potency (ATS189) | Potency (CP185) | Potency (CP201) | Potency (CP238) | Potency (CP252) | Potency (CP265) | Potency (CP286) | Potency (CP305) | Potency (CP325) | Potency (FAB9) | Potency (PC15) | Potency (PC49)
active: Potency [4] 44.7 µM

O=c1cc(-c2ccc(O)cc2)oc2cccc(O)c12
inactive: Potency [7] | Potency [4] | Potency [6]
active: Potency [1] 0.794 µM

CCC(C)C1NC(=O)C(Cc2ccc(O)cc2)NC(=O)C(N)CSSCC(C(=O)N2CCCC2C(=O)NC(CC(C)C)C(=O)NCC(N)=O)NC(=O)C(CC(N)=O)NC(=O)C(CCC(N)=O)NC1=O (stereo not given)
inactive: activity, negative = inhibition ([5]; parasite line A) 0.779% | activity, negative = inhibition ([5]; parasite line B) 4.79% | Potency (AA1029) | Potency (ATS189) | Potency (CP185) | Potency (CP201) | Potency (CP238) | Potency (CP252) | Potency (CP265) | Potency (CP286) | Potency (CP305) | Potency (CP325) | Potency (FAB9) | Potency (PC15) | Potency (PC49)

O=C1/C(=C\c2cccs2)CCC/C1=C/c1cccs1
inactive: activity, negative = inhibition ([5]; parasite line A) 0.948% | activity, negative = inhibition ([5]; parasite line B) 10.7% | Potency (AA1029) | Potency (ATS189) | Potency (CP185) | Potency (CP201) | Potency (CP238) | Potency (CP252) | Potency (CP265) | Potency (CP286) | Potency (CP305) | Potency (CP325) | Potency (FAB9) | Potency (PC15) | Potency (PC49)

CCC(Oc1ccccc1)C(=O)NC1C(=O)N2C1SC(C)(C)C2C(=O)O (stereo not given)
inactive: Potency [4] | activity, negative = inhibition ([5]; parasite line A) -3.05% | activity, negative = inhibition ([5]; parasite line B) 10.5% | Potency (AA1029) | Potency (ATS189) | Potency (CP185) | Potency (CP201) | Potency (CP238) | Potency (CP252) | Potency (CP265) | Potency (CP286) | Potency (CP305) | Potency (CP325) | Potency (FAB9) | Potency (PC15) | Potency (PC49)

CC1CCC2[C@](C)(CO)C(O)CC[C@]2(C)C12CCC(CO)(CCO)O2 (stereo not given in full)
inactive: Potency [1] | Potency [4] | Potency [6]

COc1cc(OC)c2c(c1)OC(c1ccccc1)CC2=O (stereo not given)
active: Potency [1] 12.6 µM
inactive: Potency [4] | Potency [6]

O=C(/C=C/c1ccc(O)cc1)c1c(O)cc(O)cc1O
active: Potency [1] 7.94 µM
inactive: Potency [7] | Potency [4] | Potency [6]

COc1cc2c(C(=O)c3ccccc3)c3c4c(cc(OC)c(OC)c4c2cc1OC)CCN3C
active: Potency [1] 1.26 µM | Potency [4] 25.1 µM
inactive: Potency [7] | Potency [6]

CNCC(=O)NC(CCCN=C(N)N)C(=O)NC(C(=O)NC(Cc1ccc(O)cc1)C(=O)NC(C(=O)NC(Cc1cnc[nH]1)C(=O)N1CCCC1C(=O)NC(C)C(=O)O)C(C)C)C(C)C (stereo not given)
inactive: Potency [4] | activity, negative = inhibition ([5]; parasite line A) 15.8% | activity, negative = inhibition ([5]; parasite line B) 17.4% | Potency (AA1029) | Potency (ATS189) | Potency (CP185) | Potency (CP201) | Potency (CP238) | Potency (CP252) | Potency (CP265) | Potency (CP286) | Potency (CP305) | Potency (CP325) | Potency (FAB9) | Potency (PC15) | Potency (PC49)
